Compound activity from PubChem BioAssay.
aSyn UTR act = Activators working through SNCA 5'UTR binding (MLPCN). alpha-synuclein 5'UTR reporter, activators screen. activity score, % (tested at 7.5 µM), hits read low. 7.1% of 300,000 active; in the data active = activity score below about -60%
An asterisk follows results filed as active. Not all results are given here.

SMILES	aSyn UTR act
N#CC1=C(N)NC(SCc2ccc(F)cc2)=C(C#N)C12CCCCC2	-83*
O=C1c2ccccc2NC(c2ccc3c(c2)OCO3)N1O (centres undefined)	-121*
CN(C)CCCNS(=O)(=O)c1ccc(N2CCC(c3ccc(Cl)cc3)=N2)cc1	-139*
COCCCNC(=O)COC(=O)c1ccc(-c2nc3ccccc3s2)s1	-68*
c1ccc(C2=NNC(c3ccccn3)=NN2)nc1	-118*
CCCOc1ccc(C(=O)NC(=S)Nc2nc3ccccc3s2)cc1	-247*
CCOC(=O)N/N=C/C=C/c1ccccc1	-105*
Cc1cccc2c3nc4ccccc4nc3n(C)c12	-78*
COc1ccc2nc(SCc3ccccc3C)nc(C)c2c1	-107*
COc1cccc(NC(=O)c2ccc3nsnc3c2)c1	-151*
COc1ccc(C2Nc3ccccc3C(=O)N2c2ccc(C)cc2)cc1Cn1nc(C)c([N+](=O)[O-])c1C (centres undefined)	-105*
CC(C)(C)c1ccc(C(=O)CS(=O)(=O)c2ccccc2)cc1	-133*
CC(C)CCN1C(=O)c2cccc3c(N)ccc(c23)C1=O	61
Cc1cccc(NC(=O)c2ccc3c(c2)CCN3S(C)(=O)=O)c1	-203*
Cc1cc(-c2nc(-c3ccc(C(C)(C)C)cc3)no2)no1	-171*
Clc1ccc2c(c1)C(C1=NCCN1)c1ccccc1CS2 (centres undefined)	79
CC1(C)Cc2nc3sc(C(=O)NCCCO)c(N)c3cc2CS1	-92*
CCC(C)(C)C(=O)Nc1nnc(CCc2ccccc2)s1	-141*
CCOC(=O)c1c(C)nc2sc(C(=O)Nc3ccc(C(C)=O)cc3)c(N)c2c1-c1ccc(OC)cc1	-90*
Cc1cc2c(cc1C)CN(c1ccccc1)C2	-90*
O=C(COc1ccccc1)Nc1ccc(NC(=O)c2ccco2)cc1	-65*
COC(=O)c1ccc2[nH]c3c(c2c1)CC(C)CC3 (centres undefined)	-96*
N#CCc1ccc(NC(=O)Nc2cccc(Cl)c2)cc1	-143*
O=C(CN1CCOCC1)Nc1ccc(C2CCCCC2)cc1	-75*
CCCN(CC(=O)Nc1cc(Cl)ccc1Cl)C(=O)/C=C/c1ccco1	-68*
SMILES	aSyn UTR act
O=C(O)c1ccc2c(c1)C(=O)N(c1ccc(C(=O)OCC(=O)c3ccccc3)cc1)C2=O	-62*
O=C(Nc1cc2c(cc1Cl)OCCO2)c1ccco1	-163*
Cc1c(C(=O)Nc2ccc3c(c2)CCC3)cccc1[N+](=O)[O-]	-204*
Cc1cc(NC(=O)COc2ccc(C)c(C)c2)no1	-62*
CC(C)(O)C#Cc1ccc(C(=O)Nc2ccc3c(c2)OCO3)s1	-143*
Cc1cccc(NC(=O)c2c(O)c3ccccc3n(C)c2=O)c1	-141*
COc1ccc(N2CCN(c3ncccn3)CC2)cc1	-130*
COc1ccc(C(=O)Nc2ccccc2C(=O)Nc2cccnc2)cc1	-80*
CCCCc1nc2cc(C(=O)NC(C)c3cnn(C)c3)ccc2o1 (centres undefined)	-77*
Cc1cccc(NC(=O)CSc2nccn2Cc2ccco2)c1	-89*
N#C/C(=C\c1cccs1)C(=O)Nc1nccs1	-75*
CCOc1ccccc1CNS(=O)(=O)c1ccc(-c2cnc(C3CC3)o2)cc1	74
CCC(C)NC(=O)c1cc(Sc2nnc(C)s2)nc2ccccc12 (centres undefined)	-67*
O=S(=O)(c1cccs1)N1CCCc2cccc(O)c21	-82*
CSc1nnc(-c2ccccc2N=Cc2c(C)[nH]n(-c3ccc4ccccc4c3)c2=O)c(=O)[nH]1	-73*
CCOc1ccc2nc(NC(=O)COC)sc2c1	-97*
CC(=O)c1cccc(NC(=O)c2ccc(-c3ccccc3[N+](=O)[O-])o2)c1	-238*
COC(=O)Nc1nc(-c2ccccc2)c(C(=O)c2ccc(Cl)cc2)s1	94
CC(C)CC(=O)Nc1ccc(C(=O)NNC(=S)NC(=O)C2CCCCC2)cc1	67
Cc1ccc(C(=O)N(C)c2nnc(-c3ccncc3)s2)cc1	-107*
CC1CCC/C(=N\NC(=O)Nc2ccccc2)C1 (centres undefined)	-142*
Cc1cccc(NC(=S)c2nc3ccccc3s2)c1	-100*
Cc1ccc2nc(NC(=S)NC(=O)c3ccc(OC(C)C)cc3)sc2c1	-107*
Nc1nc(COc2ccccc2C=O)nc(Nc2ccccc2)n1	-119*
O=C(COc1ccccc1Cl)NCc1ccccc1	-72*
SMILES	aSyn UTR act
CCOCC(=O)Nc1c(C(=O)Nc2ccc3c(c2)OCO3)oc2ccccc12	-151*
Clc1ccc(SCc2nc3ccccc3[nH]2)cc1	-112*
Nc1nccc(-c2ccc(-n3cccc3)cc2)n1	-132*
Cc1nn(-c2cc(C)c3ccccc3n2)c2c1CCC2	-90*
CCn1nnc(NC(=O)c2cc3ccccc3o2)n1	-168*
O=c1c(-c2ccc(Cl)cc2)cnc2n1CCS2	-83*
C(=C\c1ccccn1)/c1ccccn1	-115*
CCCOc1ccc(/C=N/NC(=S)Nc2ccccc2[N+](=O)[O-])c(O)c1	101
